In ChEMBL document CHEMBL4513216, “Probing the Open Global Health Chemical Diversity Library for Multistage-Active Starting Points for Next-Generation Antimalarials” (ACS Infect Dis, 2020) one finds INHIBITION data, which are given here for 105 molecules.

In all, about 69,000 compounds went through this assay and about 8,600 (12%) showed an effect of 50% or more. The sample as a whole holds a higher share of strong results than the screen did.

This assay concerns Plasmodium berghei. Briefly: Screen against P. berghei liver stage (PbLuc), transformed with Luciferase, at 10uM. Format: functional, HepG2. To be noted: tested at 10 uM.
Consider `COC(=O)N1CC(C)=C(C)CN1C(=O)Nc1ccc(Cl)c(Cl)c1`, for which the INHIBITION turned out to be -52.3%.
The result for `CCc1nc(CN2CCCC(NCc3cnc(C)s3)C2)no1` (stereo not given) reads 15.3%; that for `Cn1nccc1C(=O)N1C[C@@H]2CN(S(C)(=O)=O)CCO[C@@H]2C1`, 40.5%; that for `Cc1ccc([C@]2(O)CC[C@H]3CN(Cc4ccc(Cl)cc4Cl)C[C@H]32)nc1`, 93.1%.
In the case of `COCCNc1nnc(-c2ccc(C)nc2)s1`, the INHIBITION is on record as -74.5%.
The result for `NC(=O)C1CCN(CCc2ccc(NC(=O)C3CC3)cc2)CC1` reads 45.05%.
The result for `CN(C(=O)Cc1cccs1)C1CCN(c2ccccn2)CC1` reads 54.4%; that for `Cn1cc(-c2nc(CN3CCOC(Cn4cncn4)C3)cs2)cn1` (stereo not given), 26.5%; that for `CC(C)C(C)(O)CNc1cccc(F)c1C#N` (stereo not given), -23.8%.
The result for `CC(C)=CCN1CCN(Cc2nccn2C)C(C)C1` (stereo not given) reads 35.77%.
For `O=C(C(CNCc1cccs1)c1ccccc1)N1CCOCC1` (stereo not given), the INHIBITION came to 5.85%.
The result for `COc1ccc2[nH]c(=O)c(CN(C)CCN3CCCC3)cc2c1` reads 63.9%; that for `CCCn1c(C)cc(C(=O)CN2C(=O)c3ccccc3CS2(=O)=O)c1C`, 31.8%.
The result for `Cc1nc(C2CCCN2CCCS(=O)(=O)N(C)C)no1` (stereo not given) reads 54.3%; that for `Cc1cnc(C(=O)N2CCN3C[C@H](OCc4cccnc4)C[C@H]3C2)cn1`, 52%.
As to `Cc1cnc(C(=O)N2C[C@@H]3CC[C@H]2CN(c2cnccn2)C3)cn1`, the INHIBITION was determined as -55.1%.
The result for `CSCc1ccc(N2CCC(C(O)CC(C)C)CC2)nc1` (stereo not given) reads 67.4%.
The result for `CCS(=O)(=O)c1ccc2oc([C@H]3CCN(Cc4ccccc4)C3)nc2c1` reads -81.2%.
In the case of `Cc1nc(CN(C)C2CCN(Cc3ccc(Cl)s3)C2)no1` (stereo not given), the INHIBITION was -35.7%.
The result for `CC[C@@H]1N(Cc2ccc(C)s2)CCC[C@]12CCC(=O)N2C` reads -24.5%; that for `COc1ccccc1C1(CNCc2cccc(O)c2)CCOCC1`, 51.3%.
As for `CN(c1ncc(C(N)=O)cc1Cl)C1CCC(c2ccccc2)CC1` (stereo not given), the INHIBITION stood at 38.1%.
Take `CCCS(=O)(=O)N1C[C@@H]2CN(Cc3ccco3)CCO[C@@H]2C1`: the INHIBITION amounted to -32.6%.
The result for `COc1ccc(CN2CCn3cncc3C2)cc1Cn1cncn1` reads 16.1%; that for `NS(=O)(=O)c1cc(C(=O)N2CCCCC2)cs1`, 30.7%; that for `CCOCCN1CCN(c2ccc(C#N)cn2)CC1`, 45.4%.
Consider `CN1CCN(Cc2noc(CCc3nc(-c4ccccc4)no3)n2)CC1`, for which the INHIBITION was found to be 74.4%.
The result for `COCCc1nc(-c2cnn3c(C)cc(C)nc23)no1` reads 34.6%; that for `CCc1ncc(C(=O)NCCNc2ccncc2)s1`, 23.4%.
The result for `CCOC(=O)CC(C)Nc1nc(C(C)(C)C)nc2c1cnn2C` (stereo not given) reads 46.4%; that for `COc1ccc(-n2cc3nc(N)[nH]cc-3c2=O)cc1Cl`, 43.3%; that for `COc1cc(CNCCC(N)=O)c2c(c1)CC(C)O2` (stereo not given), 49.4%.
The result for `CC(=O)N(Cc1ncc(C)o1)C1CCN(CCn2cccn2)C1` (stereo not given) reads 40.8%.
Consider `Cc1cc(C(=O)N2C[C@@H]3OCCN(CCN4CCCC4)[C@@H]3C2)c(C)o1`, for which the INHIBITION was determined as 32.2%.
Consider `CC(C)C(=O)N1CCCC1C(=O)Nc1ccc(F)c(F)c1` (stereo not given), for which the INHIBITION stood at 21.7%.
The result for `c1ccc(CCN2CCCC2c2ccnc(Nc3ncccn3)n2)cc1` (stereo not given) reads 11.8%; that for `Cc1cccc(C(=O)N2CCSCC2)c1NC(=O)c1cccnc1`, 45%.
The result for `COC(=O)C(C)NCc1ccc2[nH]c(C)c(C)c2c1` (stereo not given) reads 46.4%; that for `COC(=O)c1cccn1C1CCN(C(=O)c2cc(F)ccc2C)CC1`, 8.64%.
The result for `Cc1n[nH]c(C)c1CC(=O)N1CCC(O)(CN2CCOCC2)C1` (stereo not given) reads -23.55%; that for `Cc1cnn(C2CCCN(C(=O)Cc3ccc4c(c3)CCO4)C2)c1` (stereo not given), 31.8%.
Consider `CCc1nnc(CN2CCN(CC(O)c3ccccc3)CC2)o1` (stereo not given), for which the INHIBITION is -12.2%.
The result for `O=c1c2ccc(C(F)(F)F)cc2ncn1CCCN1CCCCC1CO` (stereo not given) reads 56.6%; that for `CCc1cc(O)nc(C2CCCN2C(=O)COC)n1` (stereo not given), 30.8%.
The result for `Cn1cc(C(=O)NCc2cn3c(n2)CN(Cc2ccncc2)CC3)cn1` reads -4.88%.
The result for `Cc1noc(C)c1CN1CCOCC12CCN(c1ncccn1)CC2` reads 47.5%; that for `O=C1C[C@H]2[C@@H](CCN2C(=O)Cc2cccs2)N1Cc1cccnc1`, 24.9%.
As for `CC(C)Nc1nc(N2CCOCC2)nc2c1CN(CC(=O)N(C)C)CC2`, the INHIBITION turned out to be 20.5%.
On to `COC(=O)c1ccc(N2CCN(C(=O)c3cc(C)no3)C(C)C2)cc1` (stereo not given), for which the INHIBITION was -11.4%.
The result for `Cc1ncsc1CCN(C)C(=O)CN1CCOC1=O` reads 61.8%.
For `O=C(NCC1CCOCC1)c1cc(-c2ccncc2)c2cnccc2n1`, the INHIBITION was 17.4%.
The result for `CC1CCCCN1C(=O)c1coc(COc2cccc3cnccc23)n1` (stereo not given) reads 68.4%; that for `Cc1nc(C(C)Nc2nc3c(s2)c(C)nn3C)n[nH]1` (stereo not given), 52.1%.
On to `CCN(CC)S(=O)(=O)N1CCCC(c2nccn2Cc2cccnc2)C1` (stereo not given), for which the INHIBITION is 15.2%.
For the molecule `O=C(Cc1ccccc1F)NCC1CCN(CCc2ccccc2)C1` (stereo not given), the INHIBITION was determined as 26.7%.
The result for `CCOc1ccnc(N2CCN(C(=O)c3cn[nH]c3C)CC2)n1` reads -11.4%; that for `Cc1ccsc1C(=O)N1CCC(Nc2cccnc2)CC1`, -36.6%.
As for `Oc1cc(-c2nccs2)nc(C2CCN(Cc3cccs3)CC2)n1`, the INHIBITION was 2.55%.
The result for `O=C1COC2(CCN(c3ncccn3)CC2)CN1Cc1ccccn1` reads -6.21%; that for `CCc1nnc(CN(C)Cc2cccc(C(=O)Nc3nccs3)c2)o1`, 70.9%.
The result for `FC(F)(F)c1cc(C2CCCN(Cc3cccnc3)C2)n[nH]1` (stereo not given) reads 35%; that for `CCOc1ccnc(N2CCN(C(=O)c3ccc(C#N)cc3)CC2)n1`, 36.1%.
The result for `CNc1cncc(C2CCN(S(C)(=O)=O)CC2)n1` reads 12.8%; that for `CNS(=O)(=O)c1ccc(CNC(=O)NCC2CCCO2)cc1` (stereo not given), 0.932%.
For `Cc1ccccc1CNC(=O)C1CCN(Cc2nccn2C)CC1`, the INHIBITION turned out to be -17%.
For the molecule `O=C(NC1(c2nc(C3CC3)no2)CCCCC1)c1ccncc1`, the INHIBITION is given as -3.19%.
The result for `COC(=O)c1c(Cl)c(C2CC2)nc2onc(C)c12` reads 47.2%; that for `O=C1CC(c2ccc(C(=O)O)cc2)c2c(sc3c2CCCC3)N1` (stereo not given), 89.3%.
The result for `CC(C)c1nnc2n1CCN(C(C(N)=O)c1ccc(F)cc1)C2` (stereo not given) reads 20%; that for `COc1ccc(C)cc1CN1CCCC1c1noc(C2CC2)n1` (stereo not given), 80.3%; that for `CC(C)=CCC1(C(=O)O)CCCN(CCC(=O)NC2CC2)C1` (stereo not given), 61.8%.
The result for `O=C(NCCN1CCOCC1)c1nc(-c2ccc3[nH]ccc3c2)no1` reads -50.8%; that for `Cc1nnc(CN(C)CCc2nc(-c3cccc(Cl)c3)no2)n1C`, 34.5%; that for `O=C(c1cccnc1)N1CCC(c2nc(O)cc(-c3ccncc3)n2)C1` (stereo not given), 1.5%.
Consider `Cc1ccccc1-n1cc(CN(C)C(=O)CC2C(=O)NCCN2C)cn1` (stereo not given), for which the INHIBITION is on record as 42.3%.
On to `Cn1cc(CN(C(=O)c2ccc(O)c(Cl)c2)C2CC2)cn1`, for which the INHIBITION is 21.3%.
With `CN1CCC(NC(=O)Nc2cnn(-c3ccccc3Cl)c2)C1=O` (stereo not given), the INHIBITION was 37.7%.
The result for `CN1C(=O)[C@@H]2CC[C@H]1CN(Cc1cccc(OCc3ccccn3)c1)C2` reads 47.5%; that for `N#Cc1cnc(NCCCN2C(=O)COc3ccccc32)c(Cl)c1`, -66.9%; that for `O=C1CC2(CCN(Cc3cccs3)C2)CN1c1cccc(F)c1` (stereo not given), 59.2%.
The result for `CCOc1nn(CC)cc1-c1nnc(SCC)n1C` reads 15%; that for `CCOc1cc(CNC(=O)c2cnn(CC)c2C(F)(F)F)ccn1`, 70.4%.
The result for `COCCc1noc(CN(C)C2CCCN(c3cccnn3)C2)n1` (stereo not given) reads 9.54%; that for `CN1CCOCC2(CCN(Cc3ccc[nH]3)CC2)C1`, 18.7%.
For `Cc1cccc(CN2C[C@@H](C)[C@@]3(CCN(CC(=O)N(C)C)C3=O)C2)c1`, the INHIBITION is reported as 2.58%.
The result for `O=C(NCC1CCOC1)c1csc(-c2ccccc2)n1` (stereo not given) reads -10.6%; that for `COc1ccccc1OC1CCN(C(=O)c2cnc(C)s2)CC1`, 12.7%; that for `CC(CN(C)Cc1cccc(-n2cccn2)c1)C(F)(F)F` (stereo not given), 17.735%.
On to `CCC1CN(CC(=O)NCCC#N)CCO1` (stereo not given), for which the INHIBITION stood at 52.6%.
The result for `CCC(C(=O)NCc1csc(-c2ncccn2)n1)n1cccn1` (stereo not given) reads 60.4%; that for `COC(=O)Cn1c(=O)[nH]c2cn(-c3cccc(C)c3)c(=O)n21`, -9.39%.
The result for `CN1C(=O)[C@@H]2CC[C@H]1CN(C(=O)Nc1ccccc1C(F)(F)F)C2` reads -53.7%; that for `NC(=O)C(NCc1ccc(Cl)s1)c1ccccc1` (stereo not given), -22.6%; that for `CSc1nc(N)c2c(n1)N=C1COC(=O)C1C2c1cccc(O)c1` (stereo not given), 25.1%.
With `Cc1nc2cc(F)ccc2cc1C(=O)N1CCN(CC(C)O)CC1` (stereo not given), the INHIBITION was determined as -11.5%.
The result for `CN(CC(=O)N1CCCC1)Cc1nc2c(cnn2C)c(=O)[nH]1` reads 64%; that for `Cc1ccc2c(c1)C(=O)NCC1(CCN(C(=O)c3sccc3C)CC1)O2`, 41.2%; that for `O=c1[nH][nH]c2cn(-c3ccc(F)cc3)c(=O)n12`, 26.6%.
As for `CC(C(=O)Nc1nccs1)N(C)Cc1cccc(C#N)c1` (stereo not given), the INHIBITION is listed as 22.6%.
The result for `CCc1nnc(CNc2ccc(CC(=O)N3CCSCC3)cc2)o1` reads 84.2%; that for `Cc1ccsc1CN(CCN(C)C)Cc1ccccn1`, 35.1%.
The result for `O=C(CC1CC1)N1C[C@@H]2CCN(c3cnccn3)C[C@@H]2C1` reads 15.7%; that for `CCc1nnc(NCc2cccc(OC)c2OC)o1`, 50.2%.
The result for `CC(CS(C)(=O)=O)N(C(=O)Nc1cc(F)ccc1Cl)C1CC1` (stereo not given) reads 3.63%.
Consider `CC(=O)N1CC2(CCN(C(=O)N(C)C)CC2)c2cc(C)ccc21`, for which the INHIBITION is 37.8%.
